# Measured values reported in PubChem BioAssay (NCATS).
# Unmarked numbers belong to inactive results. Inconclusive results are not listed. A call without a number means that no potency is given here. Activity calls are given as the source filed them. Calls follow the shape of the dose curve; as a rule, active = well fitted curve in the direction sought with a large enough effect; inconclusive = small, poorly fitted or top-dose-only effect, or another doubt; inactive = no such curve, though single readings can be large; an effect the other way counts as inactive or inconclusive.
# Tests used:
# [1] = molecular target: Glutathione peroxidase 1 (Homo sapiens) (UniProt P07203); assay: Primary qHTS Assay for Inhibitors of Recombinant Selenoprotein Glutathione Peroxidase 1 (GPX1) (AID 1845191); also: nearly all actives have a fitted effect of over 65% in size
# Summary of the method: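 GPX1 10 nM, GR 100 nM, GSH 1 mM, NADPH 0.5 mM, CHP 0.5 mM (final). 30-min cpd preincubation, RT. Ex340/Em450 read t=0, t=15 min.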
# [2] = molecular target: Phospholipid hydroperoxide glutathione peroxidase GPX4 (Homo sapiens) (UniProt P36969); assay: Primary qHTS Assay for Inhibitors of Recombinant Selenoprotein Glutathione Peroxidase 4 (GPX4) (AID 1845192); also: nearly all actives have a fitted effect of over 65% in size; as to activity change, negative = inhibition: series mostly up to about 50 µM
# Summary of the method: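 qHTS, GR-coupled: GPX4 200 nM + cpd 30 min RT → GSH 1 mM, NADPH 0.5 mM, GR 100 nM → CHP 0.5 mM start; fluor 340/450 at t0 and t15 min; no-enzyme wells as control.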
# [3] = molecular target: Luciferin 4-monooxygenase (Photinus pyralis) (UniProt P08659); assay: Primary firefly luciferase (FLuc) qHTS assay for identification of artifact compounds. (AID 1845220); also: nearly all actives have a fitted effect of over 60% in size; also: potency is read from the fitted curve at half-maximal effect; as to activity change, negative = inhibition: series mostly up to about 54 µM
# Summary of the method: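 Reaction readout was CCD-imaged luminescence, taken 5 min after adding 10 nM purified firefly enzyme to compound-treated wells holding 10 uM luciferin and ATP in pH 7.6 buffer.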
# [4] = Primary fluorescence-based thiol-reactive (MSTI) qHTS assay for identification of artifact compounds. (AID 1845221); also: nearly all actives have a fitted effect of over 65% in size; also: potency is read from the fitted curve at half-maximal effect;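 as to activity change, negative = thiol reactive: series mostly up to about 54 µM; thiol-reactive compounds lower the probe fluorescence signal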
# Summary of the method: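 First, 4 uM MSTI in 2% DMSO/PBS pH 7.4 was dispensed; next, compounds were added; then plates sat 1 h at room temperature without light. Finally, emission at 598 nm was recorded.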
# [5] = system: Nanoluciferase (engineered Oplophorus gracilirostris luciferase); assay: Primary Nanoluciferase (NLuc) qHTS assay for identification of artifact compounds. (AID 1845222);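 also: NLuc secreted into diluted conditioned medium of S16 cells; series mostly up to about 54 µM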
# Summary of the method: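 Concentration-response data were obtained by luminescence after 5 min with Nano-Glo substrate at 1:100. The enzyme was diluted S16 NLuc-expressing cell medium, preincubated with compound for 15 min at RT. Curves were fitted with a 4-parameter Hill model.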
# [6] = Primary redox qHTS assay for identification of artifact compounds. (AID 1845223)
# Summary of the method: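 Redox-cycling detection via DTT (250 uM final) oxidation coupled to Amplex Red (25 uM)/HRP (250 mU/mL) in HBSS. 15 min preincubation plus 30 min after DTT, room temperature. Ex/Em 525/598 nm; 4-parameter Hill fit against DMSO and 10 uM DA3003.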
# Chain of Glutathione peroxidase 1 (Homo sapiens) (P07203 whole entry, looked up): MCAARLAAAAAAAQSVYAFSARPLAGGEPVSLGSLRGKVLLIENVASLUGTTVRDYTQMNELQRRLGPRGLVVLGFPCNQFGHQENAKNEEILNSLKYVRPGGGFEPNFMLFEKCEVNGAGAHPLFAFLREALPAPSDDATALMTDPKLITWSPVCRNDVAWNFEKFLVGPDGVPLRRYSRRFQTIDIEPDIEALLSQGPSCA
# Chain of Phospholipid hydroperoxide glutathione peroxidase GPX4 (Homo sapiens) (P36969 whole entry, looked up): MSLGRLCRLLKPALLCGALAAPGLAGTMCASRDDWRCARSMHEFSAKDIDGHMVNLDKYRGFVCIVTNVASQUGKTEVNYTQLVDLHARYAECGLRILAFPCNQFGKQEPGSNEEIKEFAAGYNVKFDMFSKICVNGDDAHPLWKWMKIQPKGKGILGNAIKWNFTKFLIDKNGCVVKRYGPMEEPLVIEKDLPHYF
Compound,Potency [1],Potency [2],Potency [3],Potency [4],Potency [5],Potency [6],"activity change, negative = inhibition [3]","activity change, negative = thiol reactive [4]","activity, negative = inhibition [5]",redox activity (% of DA3003) [6]
C=C1C[C@H](O)[C@@H](O)[C@@]2(C)C1[C@@H](O)[C@H]1OC(=O)C3[C@@H](C)[C@@H](O)[C@H](O)C2[C@]31C (stereo not given in full),inactive,inactive,inactive,inactive,inactive,inactive,,,,
C=C(CCO)C(=O)OCC1OCC(OC(=O)C(=C)CCO[C@@H]2O[C@H](COC(=O)C(=C)CCO[C@@H]3O[C@H](CO)[C@@H](O)[C@H](O)[C@H]3O)[C@@H](O)[C@H](O)[C@H]2O)C(O)C1O (stereo not given in full),inactive,inactive,inactive,inactive,inactive,inactive,,,,
C=C1CCC2C(C)(C)CCC[C@]2(C)[C@H]1CC/C(C)=C/C(=O)O (stereo not given in full),inactive,inactive,inactive,inactive,inactive,inactive,,,,
CC12CC34CC(O)C5C(CO)(CO)CC(=O)CC5(C)C3CC1C2C4 (stereo not given),inactive,inactive,inactive,inactive,inactive,inactive,,,,
C/C=C(/C)C(=O)O[C@H]1C[C@]2(C)O[C@@H]2[C@@H](OC(C)=O)[C@@]2(C)CC[C@@](O)(C(C)C)[C@H]12,inactive,inactive,inactive,inactive,inactive,inactive,,,,
C[C@@H]1O[C@@H](O[C@@H]2[C@@H](O)[C@H](O[C@@H]3[C@@H](O)[C@@H](O)[C@H](O[C@H]4[C@H](OC(=O)[C@]56CCC(C)(C)C[C@H]5C5=CCC7[C@@]8(C)C[C@H](O)[C@H](O[C@@H]9O[C@H](C(=O)O)[C@@H](O)[C@H](O)[C@H]9O)[C@@](C)(CO)C8[C@H](O)C[C@@]7(C)[C@]5(C)C[C@H]6O)O[C@@H](CO)[C@@H]4O)O[C@H]3C)OC[C@H]2O)[C@H](O)[C@H](O)[C@H]1O (stereo not given in full),inactive,inactive,,,,,2.08% [at 11.6 µM],382% [at 11.5 µM],4.49% [at 11.6 µM],16.5% [at 11.5 µM]
Cc1ncc([N+](=O)[O-])n1C[C@H](O)CN1CCOCC1,inactive,inactive,inactive,inactive,inactive,inactive,,,,
CC(NC(=O)[C@H](Cc1ccccc1)NC(=O)OCc1ccccc1)C(=O)CF (stereo not given in full),inactive,inactive,inactive,inactive,inactive,inactive,,,,
NC(=O)[C@@H]1CC[C@H](c2ccc(OCc3ccccc3F)cc2)N1,inactive,inactive,10.7 µM (active),inactive,inactive,inactive,,,,
C=C1C[C@]23C[C@@]1(O)CC[C@H]2[C@@]12C=C[C@H](O)[C@@](C)(C(=O)O1)[C@H]2[C@@H]3C(=O)O,inactive,inactive,inactive,inactive,inactive,inactive,,,,
CC(=O)OC(C)(C)/C=C/C(=O)[C@](C)(O)C1[C@H](O)C[C@@]2(C)[C@@H]3CC=C4[C@@H](C[C@H](O[C@@H]5O[C@H](CO)[C@@H](O)[C@H](O)[C@H]5O)C(=O)C4(C)C)[C@]3(C)C(=O)C[C@]12C (stereo not given in full),inactive,inactive,inactive,inactive,inactive,inactive,,,,
COC(=O)C[C@H]1C(C)(C)[C@H](OC(=O)C(C)C)C2CC3=C4CC(=O)O[C@@H](c5ccoc5)[C@]4(C)CCC3[C@@]1(C)C2=O (stereo not given in full),inactive,inactive,inactive,inactive,inactive,inactive,,,,
C=C1C(O)CC2C(C(=O)O)=COC(O[C@@H]3O[C@H](COC(=O)c4ccc(O)cc4)[C@@H](O)[C@H](O)[C@H]3O)C12 (stereo not given in full),inactive,inactive,inactive,5.19 µM (active),inactive,inactive,,,,
C=C(C(=O)O)[C@@H]1CC[C@H](C)[C@@H]2CC(=O)C(C)=C2C1,inactive,inactive,inactive,21.2 µM (active),inactive,inactive,,,,
CCC(=O)OCC(=O)[C@@]1(OC(=O)CC)[C@@H](C)C[C@H]2[C@@H]3CCC4=CC(=O)C=C[C@]4(C)[C@@]3(F)[C@@H](O)C[C@@]21C,inactive,inactive,inactive,inactive,inactive,inactive,,,,
CC1(C)CC[C@]2(C(=O)O[C@@H]3O[C@H](CO)[C@@H](O)[C@H](O)[C@H]3O)[C@H](O)C[C@]3(C)C(=CCC4[C@@]5(C)CC[C@H](O[C@@H]6OC[C@@H](O)[C@H](O)[C@H]6O)[C@@](C)(C(=O)O)C5CC[C@]43C)[C@@H]2C1 (stereo not given in full),inactive,inactive,inactive,inactive,inactive,inactive,,,,
CC1(C)CCC[C@]2(C)C1CC=C(CO)[C@H]2CC/C(=C/CO)CO (stereo not given in full),inactive,inactive,inactive,inactive,inactive,inactive,,,,
O=C(O)c1ccnc2cc(C(OCC3CCC(F)(F)CC3)c3ccccc3Cl)[nH]c12 (stereo not given),inactive,inactive,inactive,inactive,inactive,inactive,,,,
CC(=O)O[C@@H]1CC2C(C)(C)C(=O)C=C[C@]2(C)C2CC[C@]3(C)C(=CC(=O)[C@@H]3c3ccoc3)[C@@]21C (stereo not given in full),inactive,inactive,inactive,inactive,inactive,inactive,,,,
O=C(OC[C@H]1O[C@H](O[C@]2(CO)O[C@H](CO)[C@@H](O)[C@@H]2O)[C@H](O)[C@@H](O)[C@@H]1O)c1ccc(O)cc1,inactive,inactive,inactive,inactive,inactive,inactive,,,,
